Several values for one entry are separate records, joined by “and”; a condition that tells them apart may be missing. Equal values may be shown once. In all, about 5,500 compounds went through this assay and about 2,000 (36%) were called active. Inconclusive results (about 18%) are left out. No stated cut-off is given here; in the data, active means normalized growth mostly below about 0.91 (no sharp cut-off); inconclusive means no clear call, values can overlap the other calls; inactive means mostly above about 0.92. The list shows a part of the results.
Experiment: chemical genetic growth profiling, strain panel (AID 1159580);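 further: tested at 20 µM; growth read once vehicle control cultures reached saturation at 30 °C; 1 = growth at the plate median or of vehicle wells; lower values mean less growth of the strain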
Conditions: S. cerevisiae deletion strains, growth OD

Measured: normalized growth

COC(=O)CCC(C)[C@H]1CCC2C3C(C[C@H](O)[C@@]21C)[C@@]1(C)CC[C@@H](O)C[C@H]1C[C@H]3O (some centres undefined)
inactive: locus YAL013W, strain DEP1, active compounds read low 1.03 | locus YAL021C, strain ccr4, active compounds read low 1.01 | locus YAL026C, strain drs2, active compounds read low 0.997 | locus YAL030W, strain snc1, active compounds read low 1.01 | locus YBL061C, strain skt5, active compounds read low 1.01 | locus YBR009C, strain hhf1, active compounds read low 1 | locus YBR021W, strain FUR4, active compounds read low 0.952 | locus YBR023C, strain chs3, active compounds read low 1 | locus YBR171W, strain sec66, active compounds read low 1.01 | locus YBR229C, strain ROT2, active compounds read low 1.03 | locus YBR279W, strain paf1, active compounds read low 1.01 | locus YCL011C, strain gbp2, active compounds read low 1.02 | locus YCL016C, strain dcc1, active compounds read low 1.02 | locus YCL029C, strain bik1, active compounds read low 1.04 | locus YCL061C, strain MRC1, active compounds read low 1.02 | locus YCL069W, strain vba3, active compounds read low 1 | locus YCR088W, strain abp1, active compounds read low 1.02 | locus YDL005C, strain med2, active compounds read low 0.999 | locus YDL035C, strain GPR1, active compounds read low 1.01 | locus YDL040C, strain nat1, active compounds read low 1.01 | locus YDL074C, strain BRE1, active compounds read low 0.983 | locus YDL101C, strain DUN1, active compounds read low 1.01 | locus YDL185W, strain tfp1, active compounds read low 1.02 | locus YDL192W, strain arf1, active compounds read low 1.02 | locus YDR001C, strain nth1, active compounds read low 1.01 | locus YDR069C, strain doa4, active compounds read low 1 | locus YDR101C, strain arx1, active compounds read low 1.01 | locus YDR137W, strain rgp1, active compounds read low 1.07 | locus YDR150W, strain NUM1, active compounds read low 1.02 | locus YDR159W, strain sac3, active compounds read low 0.994 | locus YDR162C, strain NBP2, active compounds read low 1.02 | locus YDR195W, strain ref2 1 | locus YDR297W, strain sur2, active compounds read low 1.01 | locus YDR318W, strain mcm21, active compounds read low 1.01 | locus YDR334W, strain swr1, active compounds read low 1.01 | locus YDR335W, strain msn5, active compounds read low 1.01 | locus YDR388W, active compounds read low 1.02 | locus YDR392W, strain spt3, active compounds read low 0.965 | locus YDR502C, strain sam2, active compounds read low 1.02 | locus YEL003W, strain gim4, active compounds read low 1.01 | locus YEL037C, strain rad23, active compounds read low 1.01 | locus YEL061C, strain CIN8 (second series), active compounds read low 1.01 | locus YEL061C, strain CIN8, active compounds read low 1 | locus YER015W, strain faa2, active compounds read low 1.02 | locus YER016W, strain bim1, active compounds read low 1.01 | locus YER110C, active compounds read low 1.02 | locus YER111C, strain swi4, active compounds read low 1.01 | locus YER155C, strain BEM2 (second series), active compounds read low 1.02 | locus YER155C, strain BEM2, active compounds read low 1.02 | locus YER167W, strain BCK2, active compounds read low 1 | locus YFR010W, strain ubp6, active compounds read low 0.996 | locus YGL078C, strain dbp3, active compounds read low 1.02 | locus YGL086W, strain mad1, active compounds read low 1.01 | locus YGL167C, strain pmr1, active compounds read low 1.01 | locus YGL173C, strain kem1, active compounds read low 1.01 | locus YGL227W, strain vid30, active compounds read low 1.02 | locus YGL240W, strain doc1, active compounds read low 1.04 | locus YGL248W, strain PDE1, active compounds read low 1.01 | locus YGL253W, strain hxk2, active compounds read low 0.96 | locus YGR078C, strain PAC10, active compounds read low 1 | locus YGR135W, strain pre9, active compounds read low 1 | locus YGR252W, strain gcn5, active compounds read low 0.909 | locus YHR013C, strain ard1, active compounds read low 1.02 | locus YHR027C, strain rpn1, active compounds read low 1 | locus YHR030C, strain SLT2, active compounds read low 1.02 and 1.01 | locus YHR079C, strain IRE1 (second series), active compounds read low 1.03 | locus YHR079C, strain IRE1, active compounds read low 0.984 | locus YHR094C, strain hxt1, active compounds read low 1.06 | locus YHR129C, strain ARP1, active compounds read low 1.01 | locus YHR142W, strain chs7, active compounds read low 0.976 | locus YHR200W, strain rpn10, active compounds read low 1 | locus YIL066C, strain RNR3, active compounds read low 1.01 | locus YIL073C, strain SPO22, active compounds read low 1.07 | locus YIL125W, strain kgd1, active compounds read low 1.03 | locus YIR030C, strain dcg1, active compounds read low 1.03 | locus YJL092W, strain hpr5, active compounds read low 1.01 | locus YJL095W, strain BCK1 (second series), active compounds read low 1.02 | locus YJL095W, strain BCK1, active compounds read low 0.976 and 0.998 | locus YJL115W, strain asf1, active compounds read low 1.01 | locus YJL129C, strain trk1, active compounds read low 1.03 | locus YJL134W, strain LCB3, active compounds read low 1.03 | locus YJL154C, strain vps35, active compounds read low 1.02 | locus YJL164C, strain tpk1, active compounds read low 1.01 | locus YJL166W, strain qcr8, active compounds read low 1.02 | locus YJL168C, strain set2, active compounds read low 1.03 | locus YJL187C, strain SWE1 (second series), active compounds read low 1.02 | locus YJL187C, strain SWE1, active compounds read low 1.01 | locus YJR043C, strain POL32, active compounds read low 0.999 | locus YJR066W, strain TOR1, active compounds read low 0.949

Reference: PubChem BioAssay AID1159580 (chemical genetic matrix, 2015)
